Screens: PubChem, National Center for Advancing Translational Sciences (NCATS)
ATXN2 expr inh – Primary qHTS for Inhibitors of ATXN expression; HEK-293 ATXN2-luciferase reporter, luminescence, 24 h; Potency, µM (titrated, usually from 57 µM), for inactives: at the highest dose activity change, negative = inhibition, usual class: inhibitors; actives 0.72% (n = 360,000); AID 1745845, 2022; note: % is set by controls: 0 for no effect and ±100 for the full control effect; nearly all actives have a fitted effect of over 55% in size
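qHTS (up to 57 uM final) was run with 24 h compound exposure of reporter cells at 37 °C. Each well was multiplexed: SteadyGlo luminescence measured ATXN2-luciferase expression after a fluorogenic Gly-Phe-AFC viability readout (25 uM final).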
TDP1 cell CPT – qHTS for Inhibitors of human tyrosyl-DNA phosphodiesterase 1 (TDP1): qHTS in cells in presence of CPT | chicken DT40 Tdp1-/-;hTDP1 cells + 20 nM CPT, ATP luminescence, 48 h | AID 686979, 2013 | Potency, µM (series often up to 46.2 µM), for the others: at the highest dose activity change, negative = growth inhibition, most hits filed as inhibitors | actives 12% (n = 420,000); note: % is set by controls: 0 for no effect and ±100 for the full control effect; nearly all actives have a fitted effect of over 55% in size
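Chicken DT40 Tdp1-/- cells stably complemented with human TDP1 were seeded at 400 cells/well in medium containing 20 nM camptothecin, exposed to pin-transferred compounds, and grown at 37 °C for at least 48 hr. Viability was read as ATP luminescence.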
TDP1 cell noCPT – qHTS for Inhibitors of human tyrosyl-DNA phosphodiesterase 1 (TDP1): qHTS in cells in absence of CPT; DT40 Tdp1-/- hTDP1 cells, no CPT, ATP luminescence, 48 h; Potency, µM (doses to about 46.2 µM), inactives show at the top dose activity change, negative = growth inhibition, hits mostly inhibitors; actives 15% (n = 420,000); note: % is set by controls: 0 for no effect and ±100 for the full control effect; nearly all actives have a fitted effect of over 55% in size
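Compound effects on proliferation are scored in DT40 Tdp1-/-;hTDP1 cells in the absence of CPT. ATP levels (CellTiter-Glo luminescence) are recorded after a ≥48 hr, 37 °C incubation.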
TGFb SMAD3 inh – qHTS for Inhibitors of TGF-b. AID 588855, 2011. HepG2 CAGA-GFP TGF-b/SMAD3 reporter, GFP fluorescence, 18 h; TGF-beta stimulated, 500 pg/mL final. actives 1.2% (n = 410,000). Potency, µM (top dose mostly 46.1 µM), for inactives: at the top dose activity, negative = inhibition, most hits filed as inhibitors; note: % is set by controls: 0 for no effect and ±100 for the full control effect; nearly all actives have a fitted effect of over 65% in size
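HEPG2 CAGA-GFP, 1000 cells/well; 2 h settle, 37 C; cpd via pin tool; TGF-b 500 pg/mL final; 18 h, 37 C; GFP imaging ex488/em500-530; %Activity normalised to -TGF-b and +DMSO controls; CRC fit, curve class.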
HepG2 viability – qHTS for Inhibitors of TGF-b: Cytotox Counterscreen | HepG2 CAGA-GFP viability, ATP luminescence, 18 h | Potency, µM (titrated, usually from 46.1 µM), for the others: top-dose activity change, negative = cytotoxicity, hits mostly cytotoxic | actives 0.76% (n = 410,000) | AID 588856, 2011
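HepG2 CAGA-GFP cells (1000/well, DMEM with 1% FBS) received compound, then TGF-beta at 500 pg/mL final, and were incubated 18 hours at 37 degrees C. Viability was read by CellTiter-Glo luminescence. Media-only wells were set as complete cell-killing and DMSO as no toxicity.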
S2 tox – Viability Counterscreen for Primary qHTS for Inhibitors of ATXN expression. AID 651635, 2014. S2 cells (HEK-293 line with an ATXN2-luciferase reporter) viability, CellTiter-Fluor protease fluorescence, 24 h. Potency, µM (doses to about 56.7 µM), hits mostly cytotoxic. actives 0.49% (n = 400,000); note: nearly all actives have a fitted effect of over 40% in size
The depositor's hits bear a star; i = inactive; u = inconclusive; x = no result shown; [ ] = remark or other dose. Only some compounds are listed: those with a hit (about 17% of all), similar ones and a draw of the others. Calls come from the whole dose curve; as a rule, active = well fitted curve in the direction sought with a large enough effect; inconclusive = small, poorly fitted or top-dose-only effect, or another doubt; inactive = no such curve, though single readings can be large; an effect the other way counts as inactive or inconclusive. Potency is the fitted concentration of half-maximal effect.

SMILES	ATXN2 expr inh	TDP1 cell CPT	TDP1 cell noCPT	TGFb SMAD3 inh	HepG2 viability	S2 tox
O=C(CCCCCNC(=O)N1CCn2c1nc1ccccc12)NCCc1ccccc1	-3%	u	u	1%	2%	i
c1ccc(C2=Nc3ccccc3OC2)cc1	4%	18µM*	11µM*	-1%	-35%	i
CCCCc1c(-c2ccc(OC)c(OC)c2)ncn1CCc1ccccc1OC	u	5.8µM*	5.8µM*	x	x	x
CCNC(=O)c1ccc(-n2nc(C(F)(F)F)c3c2CCCC3)cc1	-19%	-29%	u	1%	-32%	i
Cc1cc(/C=c2\sc3nc4ccccc4n3c2=O)c(C)n1-c1ccc(C(=O)O)cc1	6%	13µM*	13µM*	u	-7%	x
Cc1ccc(-c2nc(CS(=O)(=O)CC(=O)N3CCN(c4ccccc4)CC3)c(C)o2)cc1	x	u	23µM*	11µM*	-29%	x
COC(=O)[C@H](Cc1ccccc1)NC(=O)N1CCN(Cc2ccccc2)CC1	u	u	26µM*	-28%	0%	i
COc1ccc(-c2nc3cc(C)ccn3c2NCC2CCCO2)cc1OC (stereo unspecified)	3%	-4%	0%	-33%	-12%	i
CC1=NN(C(N)=S)C(=O)C1N=Nc1ccc(Cl)cc1 (stereo unspecified)	63%	0.52µM*	1.5µM*	1%	-25%	i
CCN(CC)C(=O)c1sc(NC(=O)c2ccc(C)c([N+](=O)[O-])c2)c(C#N)c1C	4%	u	21µM*	-4%	-9%	i
Cc1cccc(-n2c(O)c(C=NCc3ccccn3)c3ccccc3c2=O)c1	-18%	18µM*	u	-16%	-2%	i
O=[N+]([O-])c1ccc(C[n+]2cccc3ccccc32)cc1	u	u	u	-15%	-5%	i
COC(=O)CCc1sc(Nc2ccccc2)nc1-c1ccc(OC)cc1	26%	u	16µM*	18%	-11%	i
Cc1ccc(NC(=O)COC(=O)c2cccc(C)c2[N+](=O)[O-])cc1S(=O)(=O)N1CCCCC1	-6%	16µM*	u	-15%	-13%	i
CCc1ccccc1Nc1nn2c(=O)c3ccc(C(=O)NCCc4ccccc4)cc3nc2s1	u	10µM*	23µM*	0%	-10%	u
COc1ccc(CN(C)C[C@@H]2OCc3cnnn3CCCC(=O)N([C@@H](C)CO)C[C@H]2C)cc1	-2%	-18%	-28%	-1%	-15%	i
OC[C@@H]1CN(Cc2ccc(-c3ccccc3)cc2)C[C@H](n2cnc3c(NCc4ccco4)ncnc32)O1	u	9.2µM*	9.2µM*	u	-27%	u
Cc1nn(-c2ccccc2)c(Cl)c1CN(C(=O)CCl)c1cccc2ccccc12	u	5.8µM*	6.5µM*	u	-113%	28µM*
O=c1[nH]c(=O)n(Cc2ccccc2)c2c1C(C(F)(F)F)(C(F)(F)F)N=C(c1ccco1)N2	7%	u	u	-15%	-32%	i
O=C(O)c1cnn2c1NC(c1ccc(F)cc1)CC2C(F)(F)F (stereo unspecified)	-2%	-20%	-5%	-10%	-11%	i
CC(NS(C)(=O)=O)C(c1cccs1)N1CCN(c2ccccc2)CC1 (stereo unspecified)	-19%	-1%	-7%	8%	-16%	i
Cc1cccc(OC(C)C(=O)N/N=C\c2ccncc2)c1 (stereo unspecified)	0%	-18%	-21%	2%	-1%	i
CCOC(=O)c1c(C)oc2nc(C)nc(NC(C)c3ccccc3)c12 (stereo unspecified)	11%	21µM*	16µM*	-3%	-26%	i
COCCNC(=O)C1=NOC(Cn2cc(C#N)c(=O)n(C)c2=O)C1 (stereo unspecified)	15%	10%	-16%	-13%	-11%	i
Cc1cnc(C)c(-c2ccc(F)c3c2OC(CNC(=O)Cc2c(F)cccc2F)C3)n1 (stereo unspecified)	x	9%	-11%	x	x	i
CCOC(=O)[C@]12CCC=C1N(CCC1=CCCCC1)C(=O)[C@H](CC(=O)NCCC(C)C)C2	0%	u	16µM*	x	x	i
O=C(CSC1=NCCN1)NC1CCCCCC1	-3%	u	18µM*	u	-47%	u
CCOc1ccc(N(CC(=O)NCCc2ccc(C)cc2)S(=O)(=O)c2c(C)noc2C)cc1	-6%	23µM*	u	-5%	-24%	u
Oc1ccc(-c2nc3cnccn3c2Nc2ccc3c(c2)OCCO3)cc1	38%	2%	-8%	-13%	-3%	i
